Only some compounds are listed: those with a hit (about 2.8% of all), similar ones and a draw of the others.
POLI inh: qHTS for Inhibitors of Polymerase Iota | AID 588590, 2011 | 390,000 compounds, 1% hits | Potency, µM (titrated, usually from 115 µM), for the others: at the top dose activity, negative = inhibition, most hits filed as inhibitors | Pol iota fluorescent replication assay, 10 min; also: potency is read from the fitted curve at half-maximal effect
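Pol iota at 10 nM preincubated 15 min with compounds at room temperature; reaction started with fluorescent substrate, 50 nM final. Fluorescence read kinetically at 0 and 10 min; buffer-only wells as negative control.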
Pol beta inh: qHTS Assay for Inhibitors of DNA Polymerase Beta; P06746; 340,000 compounds, 1.3% hits; Pol beta primer extension/strand displacement, fluorescence kinetic; Potency, µM (titrated, usually from 114 µM), for inactives: top-dose activity change, negative = inhibition, usual class: inhibitors; AID 485314, 2010; also: potency is read from the fitted curve at half-maximal effect; % is scaled to controls: 0 for no effect and ±100 for the full control effect
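Homogeneous kinetic assay of primer extension and strand displacement by 10 nM Pol beta, preincubated 15 min at room temperature with compound before 50 nM substrate (final) was added. Read at 0 and 10 min; four-parameter Hill fit.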
POLK inh: qHTS for Inhibitors of Polymerase Kappa. purified Pol kappa, fluorescent DNA synthesis assay, 10 min. Potency, µM (series often up to 107 µM), for the others: top-dose activity, negative = inhibition, usual class: inhibitors. 400,000 compounds, 0.53% hits; also: potency is read from the fitted curve at half-maximal effect; % is scaled to controls: 0 for no effect and ±100 for the full control effect
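Inhibition of 10 nM Pol kappa is measured by a fluorescent read-out at 0 and 10 min following addition of 50 nM substrate (final), with a 15-min room-temperature compound preincubation.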
PI5P4Ka inh: qHTS for Inhibitors of phosphatidylinositol 5-phosphate 4-kinase (PI5P4K); Phosphatidylinositol 5-phosphate 4-kinase type-2 alpha (Homo sapiens), P48426; PI5P4Kalpha enzyme, ADP-Glo luminescence, 60 min; stronger effect = lower value; max response, %; 330,000 compounds, 1.2% hits; active = max response of -50% or lower; inconclusive = between -30% and -50%; inactive = -30% or higher; also: value at the top dose of about 77 µM; % is scaled to controls: 0 for no effect and ±100 for the full control effect
Target sequence (P48426 whole entry, looked up): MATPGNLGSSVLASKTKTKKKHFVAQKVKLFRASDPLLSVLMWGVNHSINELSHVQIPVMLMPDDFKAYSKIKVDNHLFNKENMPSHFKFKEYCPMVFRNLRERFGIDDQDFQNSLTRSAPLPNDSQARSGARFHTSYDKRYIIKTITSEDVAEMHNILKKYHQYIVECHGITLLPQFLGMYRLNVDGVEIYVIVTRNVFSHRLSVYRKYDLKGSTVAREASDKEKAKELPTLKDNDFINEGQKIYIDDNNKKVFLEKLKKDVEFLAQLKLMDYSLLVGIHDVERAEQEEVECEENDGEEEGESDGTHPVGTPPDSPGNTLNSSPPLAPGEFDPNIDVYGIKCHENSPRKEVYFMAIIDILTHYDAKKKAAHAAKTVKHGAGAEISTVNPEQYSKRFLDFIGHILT
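PI5P4Kalpha ADP-Glo assay; 5 microM ATP final; 60 min RT reaction; HEPES pH 7.4/EGTA/CHAPS, 5% DMSO; controls lacking substrate or enzyme; luminescent end-point.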
FEN1 inhibitor: qHTS Assay for the Inhibitors of Human Flap endonuclease 1 (FEN1) | AID 588795, 2011 | 390,000 compounds, 0.35% hits | Recombinant FEN1 flap cleavage, fluorescence, 15 min | P39748 | Potency, µM (top dose mostly 114 µM), inactives show top-dose activity change, negative = inhibition, usual class: inhibitors; also: potency is read from the fitted curve at half-maximal effect; % is scaled to controls: 0 for no effect and ±100 for the full control effect; nearly all actives have a fitted effect of over 65% in size
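Enzyme 10 nM, 15 min RT preincubation with compound; start with substrate 50 nM final; reads at 0 and 15 min; qHTS titration, four-parameter Hill fit.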
Pol eta inh: qHTS for Inhibitors of Polymerase Eta. DNA polymerase eta (Homo sapiens), Q9Y253. recombinant Pol eta, fluorescent DNA replication assay. Potency, µM (titrated, usually from 114 µM), inactives show at the highest dose activity change, negative = inhibition, usual class: inhibitors. 390,000 compounds, 1.2% hits; also: potency is read from the fitted curve at half-maximal effect; % is scaled to controls: 0 for no effect and ±100 for the full control effect
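Pol eta at 10 nM preincubated with compounds 15 min at room temperature; reaction started with fluorescent substrate (50 nM final) and read kinetically at 0 and 10 min.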
Active calls of the source: *; ? = inconclusive; · = no result given; [ ] = remark or other dose. Unless noted, calls follow the shape of the dose curve; as a rule, active = well fitted curve in the direction sought with a large enough effect; inconclusive = small, poorly fitted or top-dose-only effect, or another doubt; inactive = no such curve, though single readings can be large; an effect the other way counts as inactive or inconclusive.

SMILES	POLI inh	Pol beta inh	POLK inh	PI5P4Ka inh	FEN1 inhibitor	Pol eta inh
O=C(COC(=O)/C=C/c1ccco1)Nc1ncc(Cl)cc1Cl	35µM*	?	?	-20	8%	40µM*
CCCn1c(-c2ccc(OC)cc2)nc2c(=O)n(C)c(=O)[nH]c21	8%	0%	-3%	-51*	-3%	-20%
CCCN(CC(=O)Nc1ccccc1C)C(=O)CCl	85%	-14%	0%	3	0%	19%
Cc1cc(Nc2ccc(Br)cc2)nc(C)n1	0%	12%	-9%	·	-11%	-21%
C=CCNC(=O)Cc1ccc(S(=O)(=O)N2CCOCC2)s1	9%	·	-11%	-4	-5%	-10%
Cc1nc2cc(NC(=O)N3CCN(c4ccccn4)CC3)ccc2o1	-15%	17%	8%	·	0%	-3%
CCCSc1nnc(NC(=O)CSc2nc3[nH]c(=O)cc(O)c3s2)s1	35µM*	·	-29%	-72*	-9%	56µM*
COc1ccc(C(CNC(=O)COc2cccc(C(F)(F)F)c2)N2CCCC2)cc1 (stereo unspecified)	-17%	·	4%	25	2%	-17%
CNc1ccc(Br)cc(C(=O)/C=C/c2cccc(Cl)c2Cl)c1=O	6.3µM*	14µM*	45µM*	-28	?	45µM*
O=C(Nc1ccccn1)Nc1ccccc1Cl	-9%	36%	13%	3	8%	-9%
FC(F)(F)c1nnc2ccc(NCn3nnc4ccccc43)nn12	0%	-15%	4%	-10	-5%	89µM*
CC[C@H](C)/C=C(C)/C=C/C(=O)Cc1cc(O)c(C)c(O)c1C=O	?	?	-40%	-57*	-23%	50µM*
CCC(=O)Nc1ccc(NC(=S)NC(=O)/C=C/c2ccccc2)cc1	?	10µM*	-27%	-6	-20%	?
COCCN1Cc2cccc(C(=O)Nc3ccc(C)c(C)c3)c2C1=O	5%	3%	-5%	-6	-6%	-4%
Cc1cc(=O)c(C(=O)N[C@@H](C(=O)N[C@@H]2C(=O)N3C(C(=O)O)=C(CSc4nnnn4C)CS[C@H]23)c2ccc(O)cc2)c[nH]1	·	·	0%[19.4 µM]	·	·	·
N#CCSc1ncnc2sc3c(c12)CCC3	?	?	?	?	0%	89µM*
Cc1cc[n+](-c2ccccc2)c2ccccc12	37%	-26%	-6%	-5	12%	-2%
O=C(O)c1cc([N+](=O)[O-])ccc1N1CCCCC1	-2%	0%	-13%	1	9%	-13%
COc1ccc(OC)c2c1C(=O)c1ccccc1C2=O	?	30%	-21%	0	?	-13%
C/C=C\C=C/C(=O)Nc1cccc(C2=NOC3(C2)C[C@@H](C(N)=O)N(C(=O)/C=C/CC)C3)c1 (stereo partly specified)	28µM*	5%	?	-65*	-14%	22µM*
COc1ccc(C(=O)/C=C2\Sc3ccccc3N2C)cc1	44%	-12%	-8%	2	?	3%
CCOC(=O)c1[nH]c(C)c(CC(C)C)c1C	-7%	21%	-3%	6	-5%	-13%
CCOc1cccc2cc(-c3nnc(NCc4ccc5c(c4)OCO5)s3)c(=O)oc12	10%	?	-7%	5	8%	4µM*
COCc1ccc(CN2CCC(n3nccc3NC(=O)CCOc3ccccc3)CC2)o1	5%	53%	-15%	-7	-1%	-10%
Nc1cc(C(=O)O)c(Oc2ccc(Cl)cc2Cl)cc1C(=O)O	-4%	22µM*	-16%	5	-5%	?
SMILES	POLI inh	Pol beta inh	POLK inh	PI5P4Ka inh	FEN1 inhibitor	Pol eta inh
CC(NC(=O)COC(=O)COc1cccc2c1OC(C)(C)C2)c1ccccc1 (stereo unspecified)	25%	14%	-3%	3	0%	-5%
Nc1ccc(S(=O)(=O)Nc2nc3ccccc3o2)cc1	?	79µM*	?	?	-9%	45µM*
O=[N+]([O-])c1ccc(C[n+]2cccc3ccc4cccnc4c32)cc1	77%	?	3%	-58*	4%	-25%
Cc1ccc2c(c1)c(C)cc(=O)n2CCC(=O)O	3%	13µM*	-6%[60.1 µM]	·	-6%	-3%
Cc1cc(C)c2nc(Nc3nc(-c4ccccc4)cc(=O)[nH]3)nc(C)c2c1	-13%	?	-10%	-7	-9%	5%
Cc1ccccc1OCc1nnc(SCc2cc(=O)c3ccc(C)c(C)c3[nH]2)n1C	2%	1%	-11%[60.1 µM]	·	11%	-4%
Cc1c(Cl)cnc(NC(=O)COC(=O)c2ccc3ncsc3c2)c1Cl	?	-14%	-10%	-22	-6%	?
COCCN(C(=O)COC(=O)CCOc1cccc(C)c1)c1c(N)n(Cc2ccccc2)c(=O)[nH]c1=O	55%	·	0%	0	6%	-13%
COC1=C(OC)C(=O)c2ccccc2C1=O	22µM*	28µM*	-5%[60.1 µM]	·	?	?
O=c1[nH]c(/C=C\c2cccc(F)c2)nc(O)c1[N+](=O)[O-]	0%	?	-7%	-55*	0%	?
CN(C)C(=O)C1Cc2ccccc2CN1S(=O)(=O)c1ccc(F)cc1 (stereo unspecified)	-6%	-1%	2%	3	0%	-1%
Cc1occc1C(=O)/C(C#N)=C/c1ccc(O)c(Br)c1	41%	-14%	-5%	?	2%	?
CC(/C=C1\SC(=S)N(NS(=O)(=O)c2ccccc2)C1=O)=C\c1ccccc1	?	-38%	-5%	?	-22%	79µM*
CSc1nc(N(CCO)CCO)c2sc3nc(-c4ccco4)c4c(c3c2n1)CCC4	1.8µM*	1.8µM*	10µM*	-89*	?	1.1µM*
O=C(COC(=O)c1ccc([N+](=O)[O-])o1)c1ccccc1	-1%	18%	-18%	4	-14%	-12%
Cc1ccc(CNC(=O)[C@H](C)[C@H]2C[C@]2(C)[C@H](NC(=O)OCc2ccccc2)c2ccccc2)o1	?	-6%	-14%	-52*	-3%	-10%

From PubChem
